Measurements taken from PubChem BioAssay AID1688 (National Center for Advancing Translational Sciences (NCATS), 2009).
The whole screen tested about 220,000 compounds, of which about 2,400 (1.1%) were called active. Inconclusive results (about 7%) are left out. The call rests on the fitted dose curve; in most records, active means well fitted inhibition curve with a large enough effect; inconclusive means small, poorly fitted or top-dose-only effect, or effect the other way; inactive means no such curve, though single readings can be large or run the other way. Only a selection was taken, and actives are over-represented in it overall.

Assay: qHTS Multiplex Assay to Identify Dual Action Probes in a Cell Model of Huntington: Aggregate Formation (GFP); further: nearly all actives have a fitted effect of over 60% in size
Conditions: PC12 HttQ103-GFP aggregates, Acumen cytometry, 40 h; series mostly up to 9.22 µM
Procedure, shortened: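 Compounds (qHTS titration) were added to PC12 cells expressing an ecdysone-driven HTT exon 1 Q103–GFP fusion after induction with 100 nM tebufenozide. Aggregate formation was measured as GFP objects in cell lysates.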
Potency means the concentration at half of the fitted maximal effect.

Potency, inactive:
O=C(c1c(Cl)cccc1Cl)N1CCN(c2cccc3[nH]ccc23)CC1
COc1cc2c(cc1OC)[C@@H](Cc1cc(OC)c(OC)c(OC)c1)[N+](C)(CCCOC(=O)CC/C=C/CCC(=O)OCCC[N+]1(C)CCc3cc(OC)c(OC)cc3[C@H]1Cc1cc(OC)c(OC)c(OC)c1)CC2 (stereo partly drawn)
COc1ccc(-c2cc(C(=O)NCc3ccco3)no2)cc1OC
CC(C)(O)c1ccccc1CC[C@H](SCC1(CC(=O)O)CC1)c1cccc(/C=C/c2ccc3ccc(Cl)cc3n2)c1
Cc1cc(-c2ccccc2)n2nc(C)c(-c3ccccc3)c2n1
O=C(CCl)Nc1ccc(Sc2ccc(NC(=O)CCl)cc2)cc1
COc1cc(C(F)(F)F)c(C(=O)N(C)c2ccc(Cl)cc2)cn1
Cc1ccc(C(=O)Nc2nnc(-c3cccs3)s2)cc1C
CC(CNS(=O)(=O)c1ccc(Br)cc1)CN(C)C (stereo not drawn)
CCNc1nc(Oc2ccc(C(=O)OC)cc2)nc(N2CCOCC2)n1
Cc1cc(Cl)c(S(=O)(=O)NCC2CCCO2)cc1OCC(N)=O (stereo not drawn)
Cc1c(Cl)c([N+](=O)[O-])nn1CCCC(=O)Nc1cc(Cl)ccc1Cl
CC(O)COc1ccccc1 (stereo not drawn)
O=C(O)CSCC(=O)Nc1cccc(C(F)(F)F)c1
Cc1ccc(NC(=O)Cn2nc(C)c3ccccc3c2=O)c(C)c1
CC(C)(C)c1cc(C(=O)NN)n(Cc2ccc(Cl)cc2Cl)n1
N/C(=N/O)c1cccn1Cc1ccccc1[N+](=O)[O-]
COc1ccc(C(C)=O)cc1COc1ccc(Cl)c(C)c1
Cc1c(CCC(=O)O)c(=O)oc2cc3occ(-c4ccccc4)c3cc12
O=C(CC(c1ccccc1)c1cc(Cl)ccc1O)NCCN1CCOCC1 (stereo not drawn)
CSC1=NC2(C)CCCCC2C12C=CC(=O)C=C2 (stereo not drawn)
CCOc1ccc(NC(=O)CCC(=O)N/N=C/c2ccc([N+](=O)[O-])s2)cc1
O=c1[nH]n2c(-c3ccccc3)nc(O)c2c2ccccc12
Cc1cc(=O)[nH]c(SCC(=O)Nc2ccc(Br)cc2)n1
O=C(N/N=C/c1cccc([N+](=O)[O-])c1)c1ccncc1
Cc1noc(C)c1C(=O)OCC(=O)/C=C1\N(C)c2ccccc2C1(C)C
CN1CCN(c2nc(Nc3ccc(O)cc3)nc3ccccc23)CC1
O=C(NCCCn1ccnc1)C(=O)NCC1OCCN1S(=O)(=O)c1cc(F)ccc1F (stereo not drawn)
O=C(O)c1ccc(/C=N/Nc2nc(N3CCCCC3)nc(N3CCCCC3)n2)cc1
CC1=CC(C)(C)NC(=S)N1NC(=O)c1ccccc1Cl
O=C(NCC1CCCO1)c1ccccc1-c1nc(-c2ccccc2Cl)no1 (stereo not drawn)
O=C1C2C3C=CC(C3)C2C(=O)N1c1ccc(S(=O)(=O)Nc2nccs2)cc1 (stereo not drawn)
Oc1ccccc1N1CCN(c2ncnc3sc(-c4ccccc4)cc23)CC1
Cc1ccc(CSc2nnc(-c3cnccn3)n2C)cc1
O=S(=O)(Nc1ccccc1N1CCOCC1)c1ccc(Cl)s1
CC(C)(C)c1cc(C(=O)N/N=C/c2ccc([N+](=O)[O-])s2)n[nH]1
COC(=O)c1cc(S(=O)(=O)N2CCC(C(N)=O)CC2)oc1C
Cc1ccccc1Nc1c(-c2ccccc2)nc2ncccn12
Brc1ccc2c(c1)[C@H]1OCC[C@H]1[C@@H](c1cccs1)N2
Cc1cc(C(=O)CSc2nc(N)cc(=O)[nH]2)c(C)n1Cc1ccco1
CC1(C)CC(=O)c2ccc(O)cc2O1
O=C(O)CC1=C(Nc2ccccc2)C(=O)N(c2ccccc2)C1c1ccc(Cl)cc1 (stereo not drawn)
Cc1ccc(C(O)P(=O)(OC(C)C)c2ccc(N(C)C)cc2)cc1 (stereo not drawn)
O=C(Nc1cccc(C(F)(F)F)c1)c1cnccn1
Nc1nnc(SCC(=O)NC2CCCc3ccccc32)s1 (stereo not drawn)
CN1/C(=C\C(=O)c2cccnc2Cl)C(C)(C)c2ccccc21
CSc1nc2ccc(NC(=O)c3c(F)cccc3F)cc2s1
CC(=O)Nc1ccc(NC(=O)c2sc3nc4c(c(-c5ccc(C)cc5)c3c2N)CCC4)cc1
O=C(OCc1ccccc1)c1ccc(O)cc1
COc1cccc(/C=N/NC(=O)c2cccc([N+](=O)[O-])c2)c1OS(=O)(=O)c1ccc(C)cc1
O=C(Nc1ccc(Cl)cc1)Nc1ccc(C(=O)N2CCOCC2)cc1
O=c1c2ccccc2nc2n1C(CSc1ccc(F)cc1)CN2 (stereo not drawn)
COc1cccc2c(=O)n(CC(=O)N3CCCCCC3)ccc12
Cc1cccc(Cn2c(N3CCN(c4ccccc4)CC3)nc3c2c(=O)n(C)c(=O)n3C)c1

Potency, active:
COC(=O)C1=C(C)N(C)C(=S)NC1c1ccccc1 (stereo not drawn) 3.16 µM
Oc1c(Cl)cc(Cl)c(Cl)c1Cc1c(O)c(Cl)cc(Cl)c1Cl 5.62 µM
COc1ccc(NS(=O)(=O)c2ccc(NC(=S)NC(=O)CC(C)C)cc2)cc1 22.4 µM
O=C(CC(O)(C(F)(F)F)C(F)(F)F)Nc1ccc(Cl)c(Cl)c1 5.01 µM
COc1ccc(-n2c(C)cc(C(=O)CSc3nnc(-c4cccs4)o3)c2C)cc1 7.94 µM
COCCn1c(C)cc(C(=O)CSc2ncnc3sc4c(c23)CCC4)c1C 6.31 µM
Cc1nc2ccccc2c(C)c1C(=O)c1ccc(F)cc1 7.94 µM
CCOC(=O)c1c(C)[nH]c2c1-c1ccccc1C(=O)C2=O 5.01 µM
CCc1ccc(N(CC)c2ncnc3nc[nH]c23)cc1 10 µM
O=C(CNC(=O)OCc1ccccc1)Oc1cc2oc(=O)cc(-c3ccccc3)c2cc1Cl 7.08 µM
CC1CCCCN1S(=O)(=O)c1ccc(C(=O)Nc2nnc(-c3cccs3)o2)cc1 (stereo not drawn) 11.2 µM
Cc1ccc2c(c1)c1ncnc(N3CCc4ccccc4C3)c1n2C 11.2 µM
CN(c1ccccc1)S(=O)(=O)c1cc(C(=O)Nc2nc3ccccc3[nH]2)ccc1Cl 11.2 µM
CCOC(=O)c1c(-c2ccc(C)cc2C)csc1NC(=O)CSc1nnnn1C 11.2 µM
